High-throughput results deposited in PubChem BioAssay by several laboratories.
CYP2C19 inh – inhibitors of human CYP2C19; inhibition, % at 5 µM; 21% of 96,000 active; AID 778; P33261; CYP2C19 Supersomes, luciferin-H EGE luminescence, 30 min;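 active = CYP2C19 inhibition above a set limit at 5 µM in the primary screen, cut at about 50% in these data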;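 note: plate controls were negative control wells for no effect and 2.5 mM tranylcypromine positive control for full effect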
Target sequence (P33261 whole entry, looked up): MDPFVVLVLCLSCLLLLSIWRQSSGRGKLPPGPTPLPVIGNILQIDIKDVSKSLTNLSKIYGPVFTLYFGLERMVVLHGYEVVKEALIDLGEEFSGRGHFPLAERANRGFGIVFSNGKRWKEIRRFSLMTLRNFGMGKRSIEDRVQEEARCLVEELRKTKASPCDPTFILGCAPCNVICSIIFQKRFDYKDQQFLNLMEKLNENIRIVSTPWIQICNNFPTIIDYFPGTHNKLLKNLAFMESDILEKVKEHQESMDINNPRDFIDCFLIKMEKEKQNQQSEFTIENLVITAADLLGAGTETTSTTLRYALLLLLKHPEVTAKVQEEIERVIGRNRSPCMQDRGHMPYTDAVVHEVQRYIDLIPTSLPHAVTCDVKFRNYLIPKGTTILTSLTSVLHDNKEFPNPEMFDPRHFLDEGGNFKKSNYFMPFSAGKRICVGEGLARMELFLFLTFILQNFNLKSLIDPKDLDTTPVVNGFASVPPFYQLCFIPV
cytoskel mod – modifiers of cytoskeleton assembly. HUVEC TNFa F-actin phalloidin imaging, high content. inhibition, % at 2 µM. 0.18% of 91,000 active. AID 836;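 active = inhibition above the batch mean plus 3 SD and confirmed as a hit by visual image inspection, cut at about 30% in these data, passing the limit was not always enough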
E-sel TNF inh – blocks E-selectin expression induced by TNF alpha; HUVEC TNFa-induced E-selectin immunofluorescence, high content; inhibition, % at 2 µM; 0.71% of 120,000 active; AID 1246;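 active = inhibition above the batch mean plus 3 SD, and confirmed as a hit on visual image review, cut at about 43% in these data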;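 note: 0% = TNF-stimulated DMSO wells and 100% = unstimulated control wells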
CYP2C9 act – CYP2C9 (human) activation; activation factor at 5 µM; recombinant CYP2C9, luciferin-H conversion, luminescence; hits give high values; factor 1 = untreated enzyme, 0 = blocked; P11712; 1.4% of 96,000 active;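 active = activation factor of 2 or more for CYP2C9 at a 5 µM dose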;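 note: 0 = sulfaphenazole-blocked wells and 1 = vehicle-only wells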
CYP2C9 inh – blocks human cytochrome P450 2C9; P11712; CYP2C9 Supersomes, luciferin-H conversion, luminescence; inhibition, % at 5 µM; 20% of 96,000 active; AID 777;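 active = blocking of liver enzyme CYP2C9 beyond about 50% at 5 µM, limit read from the data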
CYP2C19 act – cytochrome P450 2C19 (human) activation. activation factor at 5 µM. P33261. recombinant CYP2C19, luciferin-H EGE luminescence; hits give high values; 0 = fully inhibited enzyme, 1 = untreated enzyme. 96,000 tested, under 10 active. AID 1025;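 active = activation factor of at least 2 at 5 µM in the primary screen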;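 note: 0 = wells with 2.5 mM tranylcypromine and 1 = vehicle-only wells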
An asterisk follows results filed as active; · = no result given. The list is not random: actives were taken first. Their share in the collection is about 22%.

SMILES	CYP2C19 inh	cytoskel mod	E-sel TNF inh	CYP2C9 act	CYP2C9 inh	CYP2C19 act
O=C(N1CCCC1)C12CC3CC(CC(C3)C1)C2	·	4	3	·	·	·
Cc1cc(C)cc(NC(=S)N2CCN(c3ncccn3)CC2)c1	·	·	6	·	·	·
CCC(=O)OCc1c(C(F)(F)F)nn(C)c1Sc1ccc(F)cc1	61*	4	13	0.6	41	0.4
Cc1cc(F)c(F)c(C(=O)N2CCN(C)CC2)c1Cl	9	-15	-10	2.2*	-123	0.9
Cc1ccc(C(C(=O)NC2CCCC2)N(C(=O)c2csnn2)C2CCCC2)o1 (configuration not stated)	64*	-11	6	0.8	20	0.4
COc1ccc(NC(=O)CSc2nnc(Cn3c(=O)sc4ccccc43)n2C)cc1OC	·	·	-28	·	·	·
Cc1ccc(C(=O)N2CCCC(c3nc4c(nnn4Cc4ccccc4)c(=O)[nH]3)C2)cc1 (configuration not stated)	10	12	11	0.5	47	0.9
CCn1c(COc2ccc(Cl)c(C)c2)nnc1SCC(=O)N1CCCC1	-12	11	-3	1.2	-18	1.1
CC(C)CCNC(=O)c1nnc(Cc2ccc(Cl)cc2)o1	12	-10	70*	1.9	-89	0.9
N#C/C(=C1/CCCCCN1)c1nc2ccccc2s1	-5	36	-14	1	3	1
CC1(C)Cc2c(C#N)c(SCCC#N)nc(N3CCOCC3)c2CS1	51*	·	-20	0.1	92*	0.5
CC(=O)Nc1nc(COc2ccccc2)cs1	89*	9	9	0.4	59*	0.1
Cn1c(-n2c(CCCN3C(=O)c4ccccc4C3=O)nc3ccccc3c2=O)nc2ccccc21	46	18	10	0.4	64*	0.5
CC(C)C(NC(=O)c1ccc(C(C)(C)C)cc1)C(=O)Nc1cccc(S(N)(=O)=O)c1 (configuration not stated)	·	·	-6	·	·	·
COc1ccccc1N(CC(=O)NCc1ccco1)S(C)(=O)=O	·	·	-30	·	·	·
O=C(Nc1cc(C(F)(F)F)ccc1N1CCOCC1)c1ccccc1F	8	-27	3	1.1	-7	0.9
c1ccc2c(N3CCCCC3)ncnc2c1	16	3	-9	0.9	7	0.8
CCOc1ccc(C(=O)NCC(=O)OC2CCOC2=O)cc1OCC (configuration not stated)	-1	1	-3	1.1	-7	1
Cc1ccc(NC(=O)CSC2=C(C#N)C(c3ccco3)C3=C(CCCC3=O)N2)cc1 (configuration not stated)	18	·	0	0.6	43	0.8
COc1cccc(N2CCN(C(c3ccccn3)c3nnnn3C(C)(C)C)CC2)c1 (configuration not stated)	·	4	0	·	·	·
CN(C)S(=O)(=O)c1ccc(Oc2ccccc2)cc1	48	-21	4	0.4	58*	0.5
O=C1Nc2ccc(S(=O)(=O)N3CCOCC3)c3cccc1c23	59*	-10	15	1.2	-18	0.4
COc1ccc(-c2nsc(SCC(=O)NCc3ccc4c(c3)OCO4)n2)cc1	·	·	-34	·	·	·
O=C(CSc1ncnc2c1oc1ccccc12)NC1CCCCC1	72*	0	1	0.3	72*	0.3
NC(=O)c1cc(Cl)cn(-c2ccccc2)c1=O	-25	16	9	1.3	-26	1.3
SMILES	CYP2C19 inh	cytoskel mod	E-sel TNF inh	CYP2C9 act	CYP2C9 inh	CYP2C19 act
O=C(NCCCn1ccnc1)Nc1cccc2ccccc12	·	-13	-15	·	·	·
O=C(NC1CCCCC1)N1CCC(n2c(=O)[nH]c3ccccc32)CC1	0	11	·	1.2	-16	1
O=C1N(Cc2ccccc2F)c2ccccc2C12OCCCO2	57*	-49	0	1.4	-39	0.4
CCOc1ccc(-c2cc(C(=O)O)c3ccccc3n2)cc1	-25	·	11	0.4	57*	1.3
Clc1ccc(Sc2oc(/C=N/n3cnnc3)cc2Br)cc1	91*	-5	-31	0.9	5	0.1
Cc1c(C)n(C)c2ccc(C(=O)Nc3cccc4ccccc34)cc12	16	-30	34	3.7*	-267	0.8
CC(OC(=O)c1ccco1)C(=O)NCc1cccs1 (configuration not stated)	·	·	-44	·	·	·
CC(Sc1nnnn1C)C(=O)Nc1ccc(Oc2ccccc2)cc1 (configuration not stated)	63*	0	-30	0.5	46	0.4
O=C(OCc1nnc(-c2ccccc2)o1)c1cc(S(=O)(=O)N2CCOCC2)c(Cl)cc1Cl	17	-3	·	0.7	34	0.8
CCn1c(=O)cc(SCC(=O)Nc2ccc3c(c2)OCCO3)c2ccccc21	61*	5	-12	2*	-101	0.4
